Results: PubChem BioAssay (NCI)
About 83,000 compounds went through this panel and 20% of them were active in at least one assay; those are over-represented in the sample as a whole.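 Results are percent growth after 48 hours of single-concentration exposure. 100 means growth as in untreated cells, lower positive values show inhibition; negative values down to -100 show cell death.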 A number with no mark means an inactive call. Active and inactive are the calls of the source. The calls were made as follows: active = growth percent below 10; inactive = the rest.

Experiments:
Assay in all cases: NCI-60 one-dose screen, 48 h (100 = growth as untreated, 0 = no growth, -100 = all killed)
Conditions in all cases: 10 µM unless noted
[1] = system: NCI-H23 lung
[2] = system: NCI-H226 lung
[3] = system: NCI-H322M lung
[4] = system: HOP-62 NSCLC
[5] = system: NCI-H460 lung
[6] = system: HOP-92 NSCLC
[7] = system: NCI-H522 lung
[8] = system: A549/ATCC NSCLC
[9] = system: 786-0 renal
[10] = system: COLO 205 colon

SMILES	growth [1]	growth [2]	growth [3]	growth [4]	growth [5]	growth [6]	growth [7]	growth [8]	growth [9]	growth [10]
NC(=O)CSc1oc(-c2ccccc2)nc1S(=O)(=O)c1ccc(Br)cc1	79.8%	54.7%	89.8%	73.9%	71.6%	5.26% (active)	70.1%	74.5%	25.9%	107%
Nc1[nH]n2cc(-c3ccccc3)nc2c1N=Nc1ccc(S(N)(=O)=O)cc1	45.7%	52.7%	36.6%	42.5%	20.1%	25.7%	30.5%	32.8%	28.4%	45.1%
Cc1ccc(Nn2c(SCC(=O)Nc3nc(-c4ccccc4)cs3)nc(C)c2C)cc1	39.4%	46.3%	96%	73.1%	78.1%	59.9%	49.7%	46.3%	82.3%	27.1%
COc1ccc(C2=C(Nc3ccc(C(=O)Nc4ccccc4)cc3)C(=O)N(C)C2=O)cc1	88.7%	95.2%	88.7%	72.2%	108%	117%	59.9%	78.2%	105%	105%
O=C(NCc1ccc(Cl)cc1Cl)C1CCC(=O)N1c1cccs1 (stereo not given)	91%	103%	104%	92.9%	104%	103%	76.8%	86.3%	94%	96.8%
COc1cc(/C=C2/C=C(c3ccccc3)N(CCc3ccc(S(N)(=O)=O)cc3)C2=O)cc(OC)c1OC	103%	94.6%	100%	94%	105%	41.9%	81.3%	86.4%	85.5%	108%
O=C(/C=C/c1ccco1)Nc1ncc(Cc2cccc(C(F)(F)F)c2)s1	22.4%	33.2%	30.4%	1.31% (active)	-0.329% (active)	64.3%	-15% (active)	11.6%	12.6%	-47.5% (active)
COc1cc2c(cc1OCCCN1CCN(CCCOc3cc4c(cc3OC)C(=O)N3CCC[C@H]3C=N4)CC1)C=CC(C)(C)O2	-58.5% (active)	-70.3% (active)	-80.7% (active)	-50.9% (active)	-94.8% (active)	-29.6% (active)	-80.5% (active)	-79.2% (active)	-97.1% (active)	-76.8% (active)
CCOC(=O)c1cc2c(n1Cc1cc(OC)c(OC)c(OC)c1)-c1nc(N)sc1CCC2	62.9%	73.4%	81.7%	44.3%	31.9%	42%	7.85% (active)	28%	36.8%	40.3%
COC(=O)[C@@H](CCCCNC(=O)[C@]12CCC(C)(C)C[C@@H]1C1=CC[C@@H]3[C@@]4(C)C/C(=C/c5ccco5)C(=O)C(C)(C)[C@@H]4CC[C@@]3(C)[C@]1(C)CC2)NC(=O)[C@]12CCC(C)(C)C[C@@H]1C1=CC[C@@H]3[C@@]4(C)C/C(=C/c5ccco5)C(=O)C(C)(C)[C@@H]4CC[C@@]3(C)[C@]1(C)CC2	106%	103%	93.9%	104%	107%	114%	94.1%	100%	104%	120%
CC(C)(C)[Si](C)(C)OC1[C@@H](CNC(=O)NC(=O)NC(N)=O)O[C@@H](n2cnc3c(NC(=O)Nc4ccccc4)ncnc32)[C@H]1O[Si](C)(C)C(C)(C)C (stereo not given in full)	75.4%	69.4%	87.1%	71%	27.4%	92%	43.3%	44.1%	90.9%	54.3%
COc1ccc(CN2c3ccccc3Sc3ccccc32)cc1F	30.7%	45.6%	43%	20.4%	5.41% (active)	50.4%	4.53% (active)	21.9%	22.5%	-32.9% (active)
CC(C)Cn1cnc2c(=O)[nH]c(N)nc21	99.3%	89.8%	99.9%	80.8%	110%	90.8%	70.8%	85.4%	98.9%	97.1%
CC(C)(Sc1cc(C(C)(C)C)c(O)c(C(C)(C)C)c1)Sc1cc(C(C)(C)C)c(OC(=O)CCCC(=O)O)c(C(C)(C)C)c1	39.9%	66.2%	60.4%	67%	37%	40.2%	46.4%	35%	56.1%	64.3%
CC1CCc2c(C(=O)Nc3ncc(Cc4cccc([N+](=O)[O-])c4)s3)csc2C1 (stereo not given)	36.6%	54.1%	33.1%	26.8%	11.2%	58.9%	2.96% (active)	34.4%	30.1%	10.8%
O=C1/C(=C/c2ccc([N+](=O)[O-])cc2)COc2ccc(O)cc21	96.6%	100%	91.9%	104%	97.9%	110%	62.2%	97.1%	81.9%	92.9%
Cc1ccc(NC(=O)c2sc3nc(C)c(Br)c(C)c3c2N)cc1	73.8%	47.7%	51.2%	34.9%	54.4%	-5.03% (active)	71.9%	67.7%	30.5%	84.9%
CN(c1cc2ncc(=O)[nH]c2cc1NC(N)=NCc1ccc(Cl)cc1)C1CCCCC1	88.1%	72.8%	84.5%	80.8%	40.3%	28%	30.5%	89.3%	68.5%	-63.6% (active)
CC(=O)O[C@H]1CC2CCC3C(CC[C@@]4(C)C3C[C@H]([N+]3(C)CCCCC3)[C@@H]4OC(C)=O)[C@@]2(C)C[C@@H]1N1CCCCC1 (stereo not given in full)	102%	106%	110%	114%	111%	86.5%	95.8%	101%	106%	104%
O=C(N(c1ccccc1)c1ccccc1)n1cc(I)c2nc(Cl)nc(Cl)c21	72.6%	71.8%	92.6%	43.9%	43.8%	71.8%	3.35% (active)	60.2%	57.7%	79.4%
CCOc1ccc(NC(=O)CSc2oc(-c3ccccc3)nc2S(=O)(=O)c2ccc(C)cc2)cc1	67.4%	-18.8% (active)	61.1%	53.9%	35.9%	46.4%	83.8%	41.1%	66.1%	81.8%
O=C1NC2(Nc3ccccc31)C(=O)Nc1c(Cl)cc(Cl)cc12 (stereo not given)	104%	93.8%	110%	84.7%	102%	106%	103%	110%	103%	119%
O=C1c2ccccc2-c2c1c1c(=O)[nH]c3ccccc3c1n2Cc1ccccc1	63.1%	29.5%	58.4%	75.8%	58.9%	56.4%	35%	44.9%	39.7%	73.8%
O=C(CN1C(=O)NC2NC(=O)NC21)N/N=C/c1ccccc1[N+](=O)[O-] (stereo not given)	106%	87.6%	106%	103%	108%	115%	96.5%	110%	101%	120%
COc1ccc(OC)c(Nc2nnc(-c3ccc(O)c(OC)c3)o2)c1	70.7%	77.1%	86.9%	77.6%	82.8%	85.1%	61.1%	75.5%	36.7%	117%
COc1ccc(C(=O)c2cc3c(N)c(C(=O)Nc4ccc(C)cc4)sc3nc2C)cc1	43.3%	57.2%	48.9%	36.3%	4.1% (active)	70.8%	13.3%	22.3%	42.9%	18.7%
